In the supplement of paper PMC11417369:
± gives the standard deviation of the averaged measurements. In all, about 25,000 sequences were measured (“ln(normalized median fluorescence intensity)”: median about 7.9, highest 2% from about 11 on). What follows is part of a selection rich in the highest values, with near analogues and random picks from the rest.

Test system: PfAP2-I AP2 domain 3 (GST-tagged)
Assay: gcPBM binding intensity (ln(normalized median fluorescence intensity)); higher = stronger DNA binding
Method in brief: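 GST-tagged P. falciparum DNA-binding domains, expressed in E. coli (about 25 μg on average), were applied for 1 h to an Agilent 4 × 180k array of primer-extended double-stranded 36-bp intergenic genomic probes plus negative controls. The binding buffer was 1× PBS with 1% milk, 0.2 mg/ml BSA, 0.5% salmon testes DNA and 0.03% Triton X-100. Bound protein was detected with Alexa488 anti-GST antibody and scanned at 488 nm. Binding intensity is the highest Masliner-normalised natural-log median intensity across replicate spots of either probe orientation.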

Row | Sequence | gcPBM binding intensity (ln)
1 | AATACATATTCAAAGGTGCAAAATAAAAATATACAT [GTGCAC_site9743] | 11.2 ± 0.44
2 | ATAATATATGTATGTATGCACTTTTATTATTTTTTT | 8.96 ± 0.15
3 | TATCATATATGAAGGTGTACGATTTATTATATAAAT [XGTACX_site7010] | 7.87 ± 0.54
4 | ATACATTCAAAATATACACACATATATCTATAATAT [CACACA_site6576] | 7.69 ± 0.65
5 | GAATGAATGATAAATTTTTTTTTCTTTTTTTTTTTG [CACACA_negctrl_site333] | 7.09 ± 0.59
6 | TTCTTGTTCCTGAAAGTGCATATAACAAAAATAACA [GTGCAC_site9635] | 9.99 ± 0.3
7 | GTTTTTAAGAAAAACACACACTCCTGTTATTTTATA [CACACA_site3696] | 7.67 ± 0.72
8 | AATAATACATCCTTAGTGCAGAAATAAAAATTAAGC [GTGCAC_site9955] | 9.76 ± 0.24
9 | AATAATGAAACAGGAAAAAAATATTGTTAAAATGTA [XGTACX_negctrl_site400] | 7.95 ± 0.78
10 | ATGGATTATACGTGCACACATATATACCAATAAATA [CACACA_site4524] | 11.2 ± 0.22
11 | TTATAAAATATTTATGCATGTGAAGAATATTATAAA [TGCATGCA_site1047] | 8.42 ± 0.34
12 | AAATATATGTTATATGTGCACTTTTTTTTTTTTTTT [GTGCAC_site9667] | 10.21 ± 0.035
13 | CTGTACACTTAAACGGTGCAAAAAGAAAAAAAAGAA | 11 ± 0.38
14 | AAATATTCATAGTATACACACATTTATTTATAACCA [CACACA_site6502] | 7.88 ± 0.52
15 | TTTTAAACAAAAATTTGTACACAATAATTAAATATA [XGTACX_site6755] | 7.79 ± 0.32
16 | AAGAATTTTCGATTTGCACACATTTGTAAAATAAAA [CACACA_site2354] | 9.16
17 | TTATATTTGATAGTTTGTACATATAATTATTATCAT [XGTACX_site5676] | 7.86 ± 0.42
18 | AAGAACCATATTTAAACACACATACCTATATAAATA [CACACA_site7553] | 7.68 ± 0.53
19 | GGTTTGAATTTTTAAGTGCATATAACATAAATGAAA | 9.86 ± 0.23
20 | TTATATTTTACAAATGCACACATAATTTTTTTTTTT [CACACA_site8890] | 9.04 ± 0.19

Row | Sequence | gcPBM binding intensity (ln)
21 | TTTATTTATATAATTACACACATATATACGCAAATG [CACACA_site2794] | 7.78 ± 0.31
22 | TTTTATATCTACCTTTGTACATATTTATTTTTTTTA [XGTACX_site7872] | 8.01 ± 0.74
23 | TTATTATTATTACTAGTGCATTAATTATATATGTAA | 11.6 ± 0.49
24 | TTTCATAACAAAAAAGTGCAAAATAGCACGAACATT [GTGCAC_site9703] | 10.66 ± 0.049
25 | CATAAATCAGCCATAACACACATACCTATATACATA [CACACA_site6324] | 7.75 ± 0.57
26 | ATAAATAATTATATATGTACACATTATGAATGGATA [XGTACX_site8336] | 7.78 ± 0.4
27 | CACTAAATAAGGAAAGTGCATAAAATAAAGGTTATA [GTGCAC_site9793] | 10.4 ± 0.26
28 | GCAAGGTCCACACTGGTGCATTAAAAATAAAATATA [GTGCAC_site9956] | 11.6 ± 0.41
29 | TGTATAATATTTGGTGCACACAAATTAACAACTGTT [CACACA_site9245] | 11.1 ± 0.54
30 | ATATTATTATATATAGTGCATATTATTATTTTTATT | 10.2 ± 0.42
31 | ATATATTATAGAGGTGTGCACTACATACATTATAAT [GTGCAC_site9991] | 10.9 ± 0.4
32 | ATATATGTACAAATTGTGCGCAATAATTTTGTCTTT | 9.06 ± 0.33
33 | TATAATATTTGGTGCACACAAATTAACAACTGTTTA [CACACA_site3742] | 11.1 ± 0.39
34 | ATATAAATATATTGCACACACAATTATTATTATTAT [CACACA_site7147] | 10.1 ± 0.45
35 | AATACAATAAAATAGTGTACATATATATTATGTATA [XGTACX_site8258] | 7.63 ± 0.27
36 | ACTTATTTCGATATGTGTACTTAATATATATATTTA [XGTACX_site6616] | 7.89 ± 0.39
37 | CATCAAGTGAATTGTTGTACTTTACATTGTTTTTAT [XGTACX_site7261] | 7.89 ± 0.69
38 | AAAAAAAATAAAAATATATATATATATATATAAATA [GTGCAC_negctrl_site676] | 7.82 ± 0.53
39 | AAAAAAAAAAAAAGGTGTACATGCAAAATAAATTCT [XGTACX_site4592] | 8.56 ± 0.35
40 | TATAATAATAATTATACATGCATGAATATTTATATG [TGCATGCA_site811] | 7.67 ± 0.21

Row | Sequence | gcPBM binding intensity (ln)
41 | ACCTTATTTAGTTATAGTACACAAAGTATTAAACAT [XGTACX_site8418] | 8.46 ± 0.46
42 | TATACTTTATATATTTTGTATATATATTTTTTTTAT [TGCATGCA_negctrl_site530] | 7.5 ± 0.28
43 | TTTTTTTTCTTTTTTTGTACATAATAATATATAAAT [XGTACX_site6778] | 7.68 ± 0.35
44 | TGTGTTCATATATGCACACGCATATATATTATTGTT [CACACA_site3822] | 9.1 ± 0.25
45 | TTTTATTGTTGTTATACACACCATATAAAATATTTC [CACACA_site4983] | 7.92 ± 0.6
46 | TTATTAAATATAAATATGTATCTTTTATGTTATATT [CACACA_negctrl_site306] | 7.29 ± 0.44
47 | TTTATTCCAGTATTCACACACGAATAACCACATAAC [CACACA_site5104] | 7.93 ± 0.42
48 | TTCTTATTTAATGTATCACACACGAGAATAAAAAAT [CACACA_site8992] | 7.98 ± 0.48
49 | AGCTACAAAAATTAATATATATATGTATAGTTATAC [TGCATGCA_negctrl_site531] | 7.38 ± 0.59
50 | GCCCCCAAATTATGTGTGCACTTTATATTCCTGAGA [GTGCAC_site9474] | 10.4 ± 0.23
51 | AAAAATACAATTTTCTTGCACTTTGTTGCATTGTAA | 9.79 ± 0.32
52 | AACTCATAGCGGTGTGCACACAAAAAATTAAAAAAA [CACACA_site3033] | 9.9 ± 0.2
53 | TAAATAGTTATAAAAGTGCAAAAAAAAAAAAAAAAA [GTGCAC_site9550] | 10.1 ± 0.53
54 | TACAATGAAAAAATAACATGCAATTATATTTCTCTT [TGCATGCA_site833] | 8.23 ± 0.74
55 | AATATTTTTTTATAAACACACATATATATAAATATA [CACACA_site3524] | 7.89 ± 0.33
56 | TATGTCCATATTTCCACACACATATTATTTTTATAT [CACACA_site3798] | 8.18 ± 0.53
57 | ATCGGTAATATTAACACACACATTTATATATATTTA [CACACA_site1084] | 8.02 ± 0.41
58 | CATAACATAAAATAGGTGCACAAAAATTGTAATTGA | 11.37 ± 0.021
59 | ATATAAGAATAAATAGTGCAAAATAAATGATTATTT | 10.7 ± 0.33
